Screening data: PubChem BioAssay, National Center for Advancing Translational Sciences (NCATS)
Only some compounds are listed: those with a hit (about 2.1% of all), similar ones and a draw of the others.
aSyn yeast inh – alpha-synuclein toxicity inhibition in yeast | 0.14% of 370,000 active | Potency, µM (highest dose often 46.1 µM), without a hit: at the top dose growth rescue (activation), most hits filed as activators | Yeast expressing alpha-synuclein, growth rescue, BacTiter-Glo, 24 h; also: % of control where 0% means no effect; nearly all actives have a fitted effect of over 65% in size
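Galactose-induced alpha-syn yeast (OD600=0.02, raffinose-pregrown) + pinned cpd, 24 hr, 30 deg C; growth by BacTiter-Glo luminescence. Growth restoration scores as activation.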
Abeta rescue – restores growth of yeast expressing A-beta42 peptide | yeast expressing A-beta42, growth rescue, OD600, 48 h; response scale: 0% DMSO, 100% iron-clioquinol control | Potency, µM (titrated, usually from 46.1 µM), usual class: activators | 0.063% of 410,000 active | AID 1347071; also: nearly all actives have a fitted effect of over 55% in size
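Growth rescue measured by 600 nm absorbance after 48 h yeast culture at 30 C with compound. Values normalized between DMSO and an equimolar ferric chloride plus clioquinol control.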
TDP43 rescue – TDP-43 toxicity inhibition in yeast; TDP-43 expressing yeast growth rescue, BacTiter-Glo, 24 h; Potency, µM (series often up to 46.1 µM), for the others: at the highest dose growth rescue (activation), hits mostly activators; 1.8% of 410,000 active; also: % of control where 0% means no effect; nearly all actives have a fitted effect of over 50% in size
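Yeast expressing TDP-43 (pregrown in raffinose, seeded at OD600=0.02 in galactose medium) exposed to compounds 24 hr at 30 deg C. Growth read by BacTiter-Glo luminescence; rescue of toxicity appears as increased signal.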
FUS suppressor – rescues growth of FUS-expressing yeast; Potency, µM (doses to about 76.6 µM), usual class: activators; S. cerevisiae FUS-expressing, growth rescue, OD600, 24 h; AID 1347120; 0.24% of 390,000 active;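 also: plate controls were DMSO vehicle for no effect and reference control for full effect; nearly all actives have a fitted effect of over 55% in size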
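Absorbance at 600 nm, taken 24hr after compound addition, measured rescue of FUS-yeast growth at 30C. Induction used 2% galactose with seeding at OD 0.005. Controls: CP55940 from 92uM final, DMSO only.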
Active calls of the source: *; i = inactive; ? = inconclusive; . = no result given; [ ] = another dose, or the depositor's remark. Calls follow the shape of the dose curve; as a rule, active = well fitted curve in the direction sought with a large enough effect; inconclusive = small, poorly fitted or top-dose-only effect, or another doubt; inactive = no such curve, though single readings can be large; an effect the other way counts as inactive or inconclusive. Potency is read from the fitted curve at half-maximal effect.

SMILES | aSyn yeast inh | Abeta rescue | TDP43 rescue | FUS suppressor
O=C(c1ccc(-c2cc(Cl)ccc2Cl)o1)N1CCOCC1 | -4% | i | ? | i
COc1ccc(Cl)cc1-c1cc(C(=O)NCc2ccc(C(F)(F)F)cc2)[nH]n1 | 2% | i | 27% | i
Cc1cc(NC(=O)c2cc(-c3ccncc3)nc3ccccc23)ccc1Br | 14% | i | 18µM* | .
COC1=CC(=O)c2c(ccc3ncnc(N)c23)C1=O | -67% | i | 26% | .
CN(CC(=O)Nc1ccccc1)CC(=O)Nc1ccccc1Cl | 10% | i | 19% | i
CCCn1nc(NC(=O)C2CCCO2)c2cc3ccc(C)cc3nc21 (centres undefined) | -3% | i | 2% | i
CC1(C)N=C(SCc2ccc(F)cc2)c2ccccc2N1 | . | i | 11µM* | i
COc1ccc(-c2cc(C3CCN(c4ccc(C(C)=O)cc4[N+](=O)[O-])CC3)[nH]n2)cc1 | 1% | ? | -2% | i
CSc1ccc(/C=C/C(=O)OCC(=O)NC2CC2)cc1 | 8% | i | 22µM* | i
CC1(C)NC(=O)N(CCCCOc2ccc(Cl)cc2)C1=O | 11% | i | -13% | i
Fc1ccc(/C=N/n2c(C3CCCCC3)n[nH]c2=S)cc1 | -11% | 13µM* | ? | i
O=C(c1ccc(N2CCCC2=O)cc1)N1CCN(c2ccccc2O)CC1 | -1% | i | 9% | i
CSc1ncccc1C(=O)N1CCCC(N2CCN(c3ccccc3F)CC2)C1 (centres undefined) | 1% | i | 10% | i
COc1cc(C=O)ccc1OCc1ccccc1Br | -19% | i | 11µM* | .
CCNC(=S)N/N=C(\C)c1ccc2ccccc2c1OC(F)F | -9% | 5.6µM* | ? | ?
COC(=O)[C@]12CCCCC=C1N(Cc1ccco1)C(=O)[C@H](CC(=O)N1CCC(c3ccccc3)CC1)C2 | 7% | i | 13µM* | i
Cc1nc(NC(=O)/C=C/c2ccccc2)n[nH]1 | ? | i | 22µM* | i
Cc1ccc(N(C)C(=O)c2ccc3c(Cl)c4c(nc3c2)CCC4)cc1C | ? | i | 25µM* | ?
O=C(O)CCc1ccc(-c2cccs2)o1 | 14µM* | i | ? | i
Fc1ccc(C2Nc3cccc4cccc(c34)N2)cc1 | -8% | i | -4% | i
CCCCn1c(NC(=O)c2ccccc2)nc2ccccc21 | 25µM* | i | ? | i
N/C(Cc1ccc([N+](=O)[O-])cc1)=N\OC(=O)c1ccc([N+](=O)[O-])cc1 | 0% | i | 18µM* | .
Cc1nc2ccc(NS(=O)(=O)c3ccc(F)c(F)c3F)cc2s1 | ? | i | 20µM* | i
O=C(CSc1nncc2ccccc12)N1CCOCC1 | 4% | i | -16% | i
COCCn1c(=O)sc2ccccc2c1=O | 2% | i | ? | i
SMILES | aSyn yeast inh | Abeta rescue | TDP43 rescue | FUS suppressor
COc1ccc(NC(=O)CSc2nc(N)c3cc4c(nc3n2)CCCC4)c(OC)c1 | 4% | i | -32% | 32µM*
O=C(COC(=O)/C=C/c1ccc(C(F)(F)F)cc1)NCC1CCCO1 (centres undefined) | 7% | i | 25µM* | i
CC(=O)Nc1ccc(C(=O)COC(=O)CCc2ccccc2)c(F)c1 | -10% | i | -4% | .
Cc1ccc(S(=O)(=O)N2CCN(c3nc(-c4ccc(F)cc4)nc4cc(Cl)ccc34)CC2)cc1 | 7% | . | . | .
COc1cccc(CNC(=O)CSc2ccc(-c3sc(-c4ccccc4)nc3C)nn2)c1 | . | i | ? | i
Cc1ccc(NC(=O)NN2CCN(C)CC2)cc1C | 1% | i | 1% | i
